Laboratory results taken from PubChem BioAssay (NCI).
Compounds without any hit were thinned out: in the full panel of roughly 83,000, 20% have a hit.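 Interpretation: 100, growth as untreated; towards 0, rising growth inhibition; 0, no net growth; 0 to -100, cell death. Compounds scoring below 10 were considered active.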 Unmarked numbers belong to inactive results. Calls of active or inactive are those of the source.

The compounds below were run on HCC-2998 colon (assay: NCI-60 one-dose screen, 48 h (100 = growth as untreated, 0 = no growth, -100 = all killed)). Conditions: 10 µM.
COC(=O)Nc1nc2ccc(C(=O)c3ccc(F)cc3)cc2[nH]1 was tested, and the growth was 16.1%.
Nc1ccccc1SC(CC(=O)c1ccccc1)c1c(Cl)cccc1Cl (stereo not given) showed a growth of 86.9%.
For CC1=CC(=O)c2ccccc2C1=O, the growth was 108%.
Compound O=C(Nc1ccccc1)OCCc1ccccc1 has a growth of 99.7%.
Work on COc1ccccc1N1CCN(C(=S)Nc2ccccc2)CC1 yielded a growth of 134%.
O=C1OC(c2ccc(F)cc2)CC1CN1CCOCC1 (stereo not given) showed a growth of 98.8%.
Compound CCCNC(=O)c1ccc(S(N)(=O)=O)cc1 has a growth of 100%.
COC(=O)CCCCC1=CCC2C(=O)C=C(O)C2C1 (stereo not given) showed a growth of 132%.
CCOC(=O)CCCS(C)(=O)=O was tested, and the growth was 91%.
In the case of Nc1ccc(NC(=O)c2cccc(N)c2)cc1, the growth is reported as 107%.
CCN(CC)CCNc1ccc(CO)c2sc3ccccc3c(=O)c12 was tested, and the growth was 40.6%.
CCOC(=O)c1cc(/C=C/c2ccc(Cl)cc2Cl)on1 was tested, and the growth was 82%.
For COc1cccc(Sc2ccc([N+](=O)[O-])c3no[n+]([O-])c23)c1, the growth was 55.4%.
For O=C(NC1CCCCC1)OCc1c(COC(=O)NC2CCCCC2)c(-c2ccc(Cl)c(Cl)c2)n2c1CCC2, the growth was 30.5%.
O=C1OC(=O)C2C1C1(Cl)C(Cl)=C(Cl)C2(Cl)C2C(=O)OC(=O)C21 (stereo not given) showed a growth of 108%.
In the case of c1ccc(Cc2ccccc2)cc1, the growth is reported as 106%.
For COc1ccc2c(NCCCCCCCCNc3c4ccccc4nc4cc(OC)ccc34)c3ccccc3nc2c1, the growth was -100% (active).
CCCC(=O)c1cc(C)ccc1OC was tested, and the growth was 111%.

The compounds below were run on KM12 colon in the same assay as above. Conditions: 10 µM.
Work on S=c1sc2ccccc2n1CN1CCCCC1 yielded a growth of 98.4%.
With CSc1[nH]c(=O)ncc1F the growth was 104%.
For COc1ccc(-c2cc(-c3cc(-c4ccc(OC)cc4)nc(N)n3)nc(N)n2)cc1, the growth was 101%.
Compound Cc1cc(N)c(S(=O)(=O)O)c(N)c1 has a growth of 107%.
In the case of COc1ccccc1NC(=O)C1=C(C)NC(C)=C(C(=O)Nc2ccccc2OC)C1c1cccc([N+](=O)[O-])c1, the growth is reported as 67.3%.
C=CCNc1nnc(C)s1 showed a growth of 101%.
Work on COC(=O)C(C)Oc1ccc(OC#N)cc1 (stereo not given) yielded a growth of 99.8%.
CCc1nn(Cc2ccccc2)c2nc(C)c(CCc3ccccc3)c(Cl)c12 was tested, and the growth was 101%.
c1c(-c2cc(C3CC3)[nH]n2)n[nH]c1C1CC1 was tested, and the growth was 109%.
For O=C(CCNNC(=O)c1ccncc1)NCc1ccccc1, the growth was 97.5%.
CC(=O)Nc1cccc(Cl)c1C was tested, and the growth was 98.9%.
Work on CC(=O)C1CCCCC1 yielded a growth of 100%.
Work on CCOC(=O)/C(C#N)=C/c1cccc(C)c1 yielded a growth of 103%.
CC(C(=O)O)(C1CCCCC1)C1(O)CCCCC1 (stereo not given) showed a growth of 98.4%.
Work on CN(C)c1ccc2oc(=O)c3ccccc3c2c1 yielded a growth of 90.9%.
In the case of O=C(OCC(O)C1OC(c2ccccc2)OC(COC(=O)c2ccccc2)C1O)c1ccccc1 (stereo not given), the growth is reported as 111%.
Compound O=C(O)c1ccc(S(=O)(=O)O)cc1 has a growth of 109%.
Work on OC1CCCc2ccccc21 (stereo not given) yielded a growth of 109%.
CCCCCCCCCCCCCC(=O)Oc1ccc[nH]c1=O gave a growth of 92.7%.
Compound COc1cc2c(cc1OC)[C@H](C(=O)O)[C@@H](c1ccc(OC(C)C)c(OC)c1)N(C)C2=O has a growth of 107%.
With COC(=O)Nc1nc2ccc(C(=O)c3ccc(F)cc3)cc2[nH]1 the growth was -4.55% (active).
With Nc1ccccc1SC(CC(=O)c1ccccc1)c1c(Cl)cccc1Cl (stereo not given) the growth was 33.1%.
Work on CC1=CC(=O)c2ccccc2C1=O yielded a growth of 104%.
O=C(Nc1ccccc1)OCCc1ccccc1 showed a growth of 111%.
O=C1OC(c2ccc(F)cc2)CC1CN1CCOCC1 (stereo not given) showed a growth of 102%.
Compound CCCNC(=O)c1ccc(S(N)(=O)=O)cc1 has a growth of 106%.
CCOC(=O)CCCS(C)(=O)=O was tested, and the growth was 108%.
Nc1ccc(NC(=O)c2cccc(N)c2)cc1 was tested, and the growth was 103%.
With CCN(CC)CCNc1ccc(CO)c2sc3ccccc3c(=O)c12 the growth was 42.5%.
CCOC(=O)c1cc(/C=C/c2ccc(Cl)cc2Cl)on1 was tested, and the growth was -29.7% (active).
In the case of O=[N+]([O-])c1ccccc1S(=O)c1ccccc1[N+](=O)[O-], the growth is reported as 88.1%.
COc1cccc(Sc2ccc([N+](=O)[O-])c3no[n+]([O-])c23)c1 gave a growth of 92.3%.
O=C(NC1CCCCC1)OCc1c(COC(=O)NC2CCCCC2)c(-c2ccc(Cl)c(Cl)c2)n2c1CCC2 gave a growth of 56.3%.
With O=C1OC(=O)C2C1C1(Cl)C(Cl)=C(Cl)C2(Cl)C2C(=O)OC(=O)C21 (stereo not given) the growth was 106%.
c1ccc(Cc2ccccc2)cc1 showed a growth of 98.9%.
For COc1ccc2c(NCCCCCCCCNc3c4ccccc4nc4cc(OC)ccc34)c3ccccc3nc2c1, the growth was -100% (active).
With CCCC(=O)c1cc(C)ccc1OC the growth was 110%.
